One may read the inhibition as the change of the read-out against control, counted positive when it falls.

Results on 1 molecule are retold here after ChEMBL document CHEMBL1961873, “Compounds: GSK PKIS; Assays: Nanosyn kinase panel” (2012).

For assay [1], the target named is Sphingosine kinase 1 (Homo sapiens) (UniProt Q9NYA1). To be noted: at 1 µM.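 Further: mean SPHK1 inhibition value reported from the GSK PKIS kinase panel screen.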
Assay [2] deals with T1, Sphingosine kinase 2 (Homo sapiens) (UniProt Q9NRA0).
T1 sequence (whole entry): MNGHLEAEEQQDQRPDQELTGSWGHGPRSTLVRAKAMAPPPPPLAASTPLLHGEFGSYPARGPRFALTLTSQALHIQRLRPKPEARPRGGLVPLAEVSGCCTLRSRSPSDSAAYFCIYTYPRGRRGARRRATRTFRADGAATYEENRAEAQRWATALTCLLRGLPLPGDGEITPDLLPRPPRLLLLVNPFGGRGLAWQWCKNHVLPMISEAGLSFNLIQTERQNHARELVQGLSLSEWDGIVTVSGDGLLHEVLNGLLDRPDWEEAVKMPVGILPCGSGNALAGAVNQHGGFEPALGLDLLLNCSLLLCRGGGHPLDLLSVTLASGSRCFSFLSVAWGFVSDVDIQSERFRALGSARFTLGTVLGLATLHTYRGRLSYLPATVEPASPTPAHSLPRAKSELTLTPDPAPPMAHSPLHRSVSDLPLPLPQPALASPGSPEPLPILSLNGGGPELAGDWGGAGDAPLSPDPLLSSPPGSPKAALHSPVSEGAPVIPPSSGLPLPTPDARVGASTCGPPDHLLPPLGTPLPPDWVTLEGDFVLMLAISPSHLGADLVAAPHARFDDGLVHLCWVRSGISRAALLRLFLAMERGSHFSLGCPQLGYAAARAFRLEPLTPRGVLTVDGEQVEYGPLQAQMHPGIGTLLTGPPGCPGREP
The conditions noted are these: at 0.1 µM.

For assay [3], the target named is T1, Sphingosine kinase 2 (Homo sapiens). To be noted: at 1 µM.
Assay [4] deals with Casein kinase II subunit alpha (Homo sapiens) (UniProt P68400). To be noted: at 0.1 µM.
The target is the same in assay [5]. To be noted: at 1 µM.
The target in assay [6] is T2, Inhibitor of nuclear factor kappa-B kinase subunit alpha (Homo sapiens) (UniProt O15111).
T2 sequence (whole entry): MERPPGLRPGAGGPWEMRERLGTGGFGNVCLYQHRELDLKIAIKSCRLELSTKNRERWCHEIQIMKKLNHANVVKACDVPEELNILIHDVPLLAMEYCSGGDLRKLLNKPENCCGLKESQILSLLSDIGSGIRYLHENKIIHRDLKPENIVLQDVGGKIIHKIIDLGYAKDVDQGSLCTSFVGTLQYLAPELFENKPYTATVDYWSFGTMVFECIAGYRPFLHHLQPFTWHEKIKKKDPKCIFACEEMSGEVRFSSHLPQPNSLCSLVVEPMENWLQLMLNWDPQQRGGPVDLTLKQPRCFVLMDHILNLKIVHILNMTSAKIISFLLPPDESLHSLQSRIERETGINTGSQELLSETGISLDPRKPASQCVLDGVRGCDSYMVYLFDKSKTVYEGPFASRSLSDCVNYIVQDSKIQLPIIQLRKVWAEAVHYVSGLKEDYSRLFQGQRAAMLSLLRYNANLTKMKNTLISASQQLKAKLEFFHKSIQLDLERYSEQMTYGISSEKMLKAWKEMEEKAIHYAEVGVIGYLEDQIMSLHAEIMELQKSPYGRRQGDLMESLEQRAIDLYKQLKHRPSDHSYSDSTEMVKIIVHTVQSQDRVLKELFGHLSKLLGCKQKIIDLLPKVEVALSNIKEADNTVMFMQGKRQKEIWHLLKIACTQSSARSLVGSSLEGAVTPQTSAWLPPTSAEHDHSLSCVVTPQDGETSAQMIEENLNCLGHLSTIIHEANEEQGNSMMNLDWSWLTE
To be noted: at 0.1 µM.

In assay [7] the target is T2, Inhibitor of nuclear factor kappa-B kinase subunit alpha (Homo sapiens). The conditions noted are these: at 1 µM.
The target in assay [8] is T3, Inhibitor of nuclear factor kappa-B kinase subunit beta (Homo sapiens) (UniProt O14920).
T3 sequence (whole entry): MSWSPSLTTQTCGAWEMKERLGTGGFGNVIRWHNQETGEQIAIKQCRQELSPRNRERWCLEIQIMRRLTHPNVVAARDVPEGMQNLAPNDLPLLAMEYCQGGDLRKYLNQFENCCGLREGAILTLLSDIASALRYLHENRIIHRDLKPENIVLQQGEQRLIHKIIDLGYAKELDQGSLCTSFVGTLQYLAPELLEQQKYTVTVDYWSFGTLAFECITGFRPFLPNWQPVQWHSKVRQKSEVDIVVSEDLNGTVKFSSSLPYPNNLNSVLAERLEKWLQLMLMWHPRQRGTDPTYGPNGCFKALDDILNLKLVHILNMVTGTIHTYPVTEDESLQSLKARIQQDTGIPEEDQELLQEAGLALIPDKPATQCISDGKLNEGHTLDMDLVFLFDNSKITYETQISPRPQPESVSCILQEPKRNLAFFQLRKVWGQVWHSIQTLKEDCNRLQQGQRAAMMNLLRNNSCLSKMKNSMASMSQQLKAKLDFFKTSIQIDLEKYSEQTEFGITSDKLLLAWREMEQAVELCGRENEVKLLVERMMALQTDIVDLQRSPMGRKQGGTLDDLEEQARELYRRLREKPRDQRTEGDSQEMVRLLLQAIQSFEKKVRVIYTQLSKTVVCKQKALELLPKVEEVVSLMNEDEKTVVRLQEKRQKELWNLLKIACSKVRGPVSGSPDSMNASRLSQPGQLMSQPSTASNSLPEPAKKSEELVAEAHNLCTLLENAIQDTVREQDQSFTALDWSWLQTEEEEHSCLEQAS
To be noted: at 0.1 µM.

Assay [9] addresses T3, Inhibitor of nuclear factor kappa-B kinase subunit beta (Homo sapiens). To be noted: at 1 µM.
Assay [10] addresses T4, Inhibitor of nuclear factor kappa-B kinase subunit epsilon (Homo sapiens) (UniProt Q14164).
T4 sequence (whole entry): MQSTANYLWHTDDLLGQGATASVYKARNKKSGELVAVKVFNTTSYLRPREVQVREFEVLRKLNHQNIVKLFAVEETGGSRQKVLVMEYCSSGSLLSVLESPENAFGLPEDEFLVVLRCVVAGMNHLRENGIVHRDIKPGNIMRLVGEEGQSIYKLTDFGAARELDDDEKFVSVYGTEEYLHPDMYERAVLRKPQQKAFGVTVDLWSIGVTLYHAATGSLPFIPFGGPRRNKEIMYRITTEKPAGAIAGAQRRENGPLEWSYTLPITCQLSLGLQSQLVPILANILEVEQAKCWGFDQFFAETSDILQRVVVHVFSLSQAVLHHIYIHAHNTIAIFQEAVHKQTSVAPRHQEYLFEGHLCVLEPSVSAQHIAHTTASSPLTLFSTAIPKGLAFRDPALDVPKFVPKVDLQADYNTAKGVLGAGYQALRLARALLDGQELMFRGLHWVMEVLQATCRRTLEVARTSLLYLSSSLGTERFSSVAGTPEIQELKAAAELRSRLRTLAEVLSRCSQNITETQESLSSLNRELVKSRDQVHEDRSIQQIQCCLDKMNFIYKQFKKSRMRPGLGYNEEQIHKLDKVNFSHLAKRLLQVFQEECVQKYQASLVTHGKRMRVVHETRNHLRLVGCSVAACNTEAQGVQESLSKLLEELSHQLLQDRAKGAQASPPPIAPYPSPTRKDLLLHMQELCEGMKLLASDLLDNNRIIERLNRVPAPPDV
The conditions noted are these: at 0.1 µM.

The target in assay [11] is T4, Inhibitor of nuclear factor kappa-B kinase subunit epsilon (Homo sapiens). To be noted: at 1 µM.
In assay [12] the target is T5, Serine/threonine-protein kinase Nek1 (Homo sapiens) (UniProt Q96PY6).
T5 sequence (whole entry): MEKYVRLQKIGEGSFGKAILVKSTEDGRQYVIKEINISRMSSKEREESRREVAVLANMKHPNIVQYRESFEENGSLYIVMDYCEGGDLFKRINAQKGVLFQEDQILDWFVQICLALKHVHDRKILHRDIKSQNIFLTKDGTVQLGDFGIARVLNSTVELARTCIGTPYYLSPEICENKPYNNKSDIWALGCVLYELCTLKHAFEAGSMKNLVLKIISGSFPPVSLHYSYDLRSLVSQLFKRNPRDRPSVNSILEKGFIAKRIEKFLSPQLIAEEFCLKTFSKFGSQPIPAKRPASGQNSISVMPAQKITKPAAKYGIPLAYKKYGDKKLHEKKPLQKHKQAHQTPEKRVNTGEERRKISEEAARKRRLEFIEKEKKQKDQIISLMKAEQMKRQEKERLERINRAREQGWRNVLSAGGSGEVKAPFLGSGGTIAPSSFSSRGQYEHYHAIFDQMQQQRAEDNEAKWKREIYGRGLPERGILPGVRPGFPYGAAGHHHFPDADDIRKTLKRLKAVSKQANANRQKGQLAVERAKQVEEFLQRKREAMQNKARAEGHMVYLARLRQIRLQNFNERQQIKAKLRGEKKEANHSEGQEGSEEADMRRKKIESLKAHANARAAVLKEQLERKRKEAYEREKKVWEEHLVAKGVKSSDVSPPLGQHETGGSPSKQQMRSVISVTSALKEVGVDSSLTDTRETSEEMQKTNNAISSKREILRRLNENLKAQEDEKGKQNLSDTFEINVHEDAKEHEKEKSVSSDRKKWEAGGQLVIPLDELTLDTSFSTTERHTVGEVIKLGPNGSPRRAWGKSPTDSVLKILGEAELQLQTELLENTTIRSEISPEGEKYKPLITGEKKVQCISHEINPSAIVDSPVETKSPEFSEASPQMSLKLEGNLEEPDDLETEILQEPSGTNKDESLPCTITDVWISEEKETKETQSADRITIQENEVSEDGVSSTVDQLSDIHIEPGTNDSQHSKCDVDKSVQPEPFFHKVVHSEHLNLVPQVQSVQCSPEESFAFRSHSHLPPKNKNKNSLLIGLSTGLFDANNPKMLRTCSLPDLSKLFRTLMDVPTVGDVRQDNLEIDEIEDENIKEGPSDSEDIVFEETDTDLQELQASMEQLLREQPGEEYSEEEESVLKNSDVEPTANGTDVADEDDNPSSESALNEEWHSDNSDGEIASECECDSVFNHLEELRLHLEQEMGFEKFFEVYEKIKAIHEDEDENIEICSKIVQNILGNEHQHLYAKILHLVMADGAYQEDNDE
The conditions noted are these: at 0.1 µM.

Assay [13] deals with T5, Serine/threonine-protein kinase Nek1 (Homo sapiens). To be noted: at 1 µM.
In assay [14] the target is T6, Serine/threonine-protein kinase Nek2 (Homo sapiens) (UniProt P51955).
T6 sequence (whole entry): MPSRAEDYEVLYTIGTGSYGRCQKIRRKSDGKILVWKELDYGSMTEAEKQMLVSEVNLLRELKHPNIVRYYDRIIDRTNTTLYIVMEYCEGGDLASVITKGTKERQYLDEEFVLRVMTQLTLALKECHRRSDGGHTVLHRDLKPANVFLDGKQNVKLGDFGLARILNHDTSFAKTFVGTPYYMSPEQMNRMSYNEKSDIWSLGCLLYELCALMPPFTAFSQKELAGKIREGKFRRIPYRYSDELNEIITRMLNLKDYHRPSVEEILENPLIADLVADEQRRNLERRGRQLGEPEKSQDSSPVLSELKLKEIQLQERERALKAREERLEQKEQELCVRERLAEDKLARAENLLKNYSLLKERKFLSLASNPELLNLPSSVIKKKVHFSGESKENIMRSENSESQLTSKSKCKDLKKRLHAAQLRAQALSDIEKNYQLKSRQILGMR
To be noted: at 0.1 µM.

Assay [15] has as its target T6, Serine/threonine-protein kinase Nek2 (Homo sapiens). To be noted: at 1 µM.
The target of assay [16] is Serine/threonine-protein kinase Nek6 (Homo sapiens) (UniProt Q9HC98). To be noted: at 0.1 µM.
The target is the same in assay [17]. The conditions noted are these: at 1 µM.
The target of assay [18] is Serine/threonine-protein kinase Nek7 (Homo sapiens) (UniProt Q8TDX7). The conditions noted are these: at 0.1 µM.
Assay [19] has the same target. The conditions noted are these: at 1 µM.
In assay [20] the target is T7, Serine/threonine-protein kinase Nek9 (Homo sapiens) (UniProt Q8TD19).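 Further: reported value is the mean percent inhibition of NEK9.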
T7 sequence (whole entry): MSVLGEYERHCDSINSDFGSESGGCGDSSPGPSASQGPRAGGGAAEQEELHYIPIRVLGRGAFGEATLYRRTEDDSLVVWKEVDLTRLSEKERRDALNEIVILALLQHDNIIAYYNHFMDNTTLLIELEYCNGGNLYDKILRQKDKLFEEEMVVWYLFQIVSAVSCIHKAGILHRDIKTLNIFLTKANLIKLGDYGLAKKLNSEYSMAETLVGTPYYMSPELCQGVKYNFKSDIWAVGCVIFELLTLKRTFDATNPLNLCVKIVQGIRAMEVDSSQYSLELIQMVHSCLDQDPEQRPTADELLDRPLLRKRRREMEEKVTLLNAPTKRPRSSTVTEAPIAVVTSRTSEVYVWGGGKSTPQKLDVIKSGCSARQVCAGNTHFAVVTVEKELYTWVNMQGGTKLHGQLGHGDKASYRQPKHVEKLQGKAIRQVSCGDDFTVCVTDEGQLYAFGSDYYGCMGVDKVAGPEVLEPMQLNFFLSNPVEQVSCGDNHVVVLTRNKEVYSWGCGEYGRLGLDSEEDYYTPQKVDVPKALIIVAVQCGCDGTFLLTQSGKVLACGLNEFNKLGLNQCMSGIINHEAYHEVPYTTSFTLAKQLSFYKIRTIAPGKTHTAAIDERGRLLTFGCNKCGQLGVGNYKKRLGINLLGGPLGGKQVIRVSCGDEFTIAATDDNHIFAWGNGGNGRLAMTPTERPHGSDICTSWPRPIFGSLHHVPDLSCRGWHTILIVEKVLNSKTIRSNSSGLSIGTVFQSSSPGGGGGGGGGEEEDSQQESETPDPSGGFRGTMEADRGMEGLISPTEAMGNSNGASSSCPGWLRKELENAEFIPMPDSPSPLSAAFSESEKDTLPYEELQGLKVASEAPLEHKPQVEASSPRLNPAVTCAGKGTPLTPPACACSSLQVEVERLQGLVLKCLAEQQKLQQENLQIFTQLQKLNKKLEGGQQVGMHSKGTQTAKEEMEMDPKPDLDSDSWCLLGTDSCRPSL
To be noted: at 0.1 µM.

Casein kinase II subunit alpha (Homo sapiens), sequence (P68400 whole entry, looked up): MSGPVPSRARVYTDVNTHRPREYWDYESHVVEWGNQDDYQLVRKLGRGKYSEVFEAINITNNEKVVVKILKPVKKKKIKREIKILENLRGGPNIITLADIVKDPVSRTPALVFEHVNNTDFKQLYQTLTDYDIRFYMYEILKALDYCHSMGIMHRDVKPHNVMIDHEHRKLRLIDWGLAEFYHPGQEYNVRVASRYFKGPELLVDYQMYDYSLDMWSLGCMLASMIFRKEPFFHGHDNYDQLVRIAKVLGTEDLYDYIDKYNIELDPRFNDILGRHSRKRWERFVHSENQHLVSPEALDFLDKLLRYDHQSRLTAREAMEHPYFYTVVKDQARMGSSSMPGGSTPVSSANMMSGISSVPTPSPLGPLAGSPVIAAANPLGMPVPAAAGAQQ
Serine/threonine-protein kinase Nek7 (Homo sapiens), sequence (Q8TDX7 whole entry, looked up): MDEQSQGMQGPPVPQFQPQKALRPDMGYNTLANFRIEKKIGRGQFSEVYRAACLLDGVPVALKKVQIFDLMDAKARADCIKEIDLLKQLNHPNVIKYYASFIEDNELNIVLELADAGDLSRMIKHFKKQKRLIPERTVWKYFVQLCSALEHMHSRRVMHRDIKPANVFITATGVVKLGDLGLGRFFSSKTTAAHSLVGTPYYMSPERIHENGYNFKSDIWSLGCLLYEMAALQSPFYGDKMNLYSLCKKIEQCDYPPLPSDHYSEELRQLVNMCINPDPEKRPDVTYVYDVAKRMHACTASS
Serine/threonine-protein kinase Nek6 (Homo sapiens), sequence (Q9HC98 whole entry): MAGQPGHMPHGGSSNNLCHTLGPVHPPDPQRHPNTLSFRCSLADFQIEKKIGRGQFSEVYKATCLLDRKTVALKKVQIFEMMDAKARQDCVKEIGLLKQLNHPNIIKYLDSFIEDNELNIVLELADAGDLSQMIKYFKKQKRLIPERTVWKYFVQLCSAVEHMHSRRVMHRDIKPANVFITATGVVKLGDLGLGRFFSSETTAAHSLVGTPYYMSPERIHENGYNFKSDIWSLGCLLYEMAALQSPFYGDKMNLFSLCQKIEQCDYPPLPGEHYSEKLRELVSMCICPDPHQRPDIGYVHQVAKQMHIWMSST
Sphingosine kinase 1 (Homo sapiens), sequence (Q9NYA1 whole entry): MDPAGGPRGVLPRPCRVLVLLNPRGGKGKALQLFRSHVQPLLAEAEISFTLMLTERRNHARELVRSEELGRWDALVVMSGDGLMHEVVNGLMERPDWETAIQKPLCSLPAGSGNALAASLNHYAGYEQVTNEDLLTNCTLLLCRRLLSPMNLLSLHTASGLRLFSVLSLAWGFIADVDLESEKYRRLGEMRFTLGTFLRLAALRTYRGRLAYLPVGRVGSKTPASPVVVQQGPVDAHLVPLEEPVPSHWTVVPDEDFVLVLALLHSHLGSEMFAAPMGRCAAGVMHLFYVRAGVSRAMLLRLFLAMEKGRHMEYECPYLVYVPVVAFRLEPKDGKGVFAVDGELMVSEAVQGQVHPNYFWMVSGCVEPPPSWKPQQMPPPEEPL

Consider `CCn1c(-c2nonc2N)nc2c(C#CC(C)(C)O)ncc(OCC3CCNCC3)c21`, for which the inhibition in [1] is 0.24%; in assay [2], 1.73%; in assay [3], -2.73%; in assay [4], 4.56%; in assay [5], 12.8%; in assay [6], 7.05%. The inhibition in assay [7] amounted to 7.37%; in assay [8], 4.88%; in assay [9], 4.77%; in assay [10] it was 90.3%; in [11] it was 99.1%; in assay [12], 2.19%. For the same molecule, the inhibition was 3.24% in assay [13]; 3.86% in [14]; 3.71% in assay [15]; 3.46% in [16]; 4.94% in assay [17]; 3.99% in [18]. Further, the inhibition in assay [19] amounted to 3.34%; in assay [20], 5.3%.
